Screening results (PubChem BioAssay)
YB-1 expression: YB-1 expression inhibition; U2OS, qRT-PCR YB-1 vs CDIP delta delta Cp, 16 h; hits give high values; zero = DMSO, each unit about twofold; delta delta Cp (YB-1 minus CDIP) (concentration not given with the values); 30,000 tested, 0.37% active; AID 434959;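 active means delta delta Cp rounded down to an integer at or above 3, about 3 SD of DMSO wells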;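 further: higher means less YB-1 transcript or more CDIP transcript relative to DMSO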
MITF inhib: blocks MITF activity; TRPM1 promoter luciferase, luminescence, 24 h; inhibition, % (concentration not given with the values); 37,000 tested, 0.28% active; in the data active means inhibition above about 85%; inconclusive means no clear call, values can overlap the other calls; inactive means below about 68%;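 further: human melanocyte line stably carrying TRPM1 promoter luciferase reporter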
NOMO-1 viab: STK33 inhibitor candidate reducing NOMO-1 cell viability; inhibition, % (test concentration not listed); AID 2330; NOMO-1 AML viability, CellTiter-Glo luminescence, 72 h; 37,000 tested, 7.5% active; in the data active means inhibition above about 80%; inconclusive means no clear call, values can overlap the other calls
PD-1 reversal: reversal of PD-1 mediated T-cell inhibition | primary human CD4 T cells, PD-L1 beads, CellTiter-Glo 96 h | activation, % (no concentration beside the values) | 29,000 tested, under 10 active | AID 2316; call rule not given here
Hedgehog inh: blocks Sonic Hedgehog signaling | Shh-LIGHT2 Gli-luciferase reporter, 30 h | inhibition, % (test concentration not listed) | 22,000 tested, 2.1% active;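 active means mean inhibition across valid replicates above about 65%, limit read from the data; inconclusive means mean under the limit, yet half or more replicates past it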;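 further: pathway switched on by Shh-conditioned medium diluted 1 in 25 in low serum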
Large screens that a line does not name were inactive. Hits are enriched below; roughly 7.4% of the tested compounds scored in any of these assays.

Cn1c(SCC(=O)c2ccc(F)cc2)nnc1-c1ccco1	none (no result: YB-1 expression, Hedgehog inh)
C[C@@H]1CN([C@@H](C)CO)C(=O)Cc2cc(N(C)C)ccc2O[C@@H]1CN(C)Cc1ccccc1	NOMO-1 viab 122 (no result: PD-1 reversal)
C[C@H](CO)N1C[C@H](C)[C@@H](CN(C)Cc2ccc(C(=O)Nc3ccccc3N)cc2)Oc2c(NS(=O)(=O)c3cccs3)cccc2C1=O	none (no result: Hedgehog inh)
C[C@H]1CN([C@@H](C)CO)C(=O)c2cc(NC(=O)Nc3ccccc3)ccc2O[C@H]1CN(C)Cc1ccc(C(F)(F)F)cc1	none (no result: Hedgehog inh)
C[C@@H]1CN([C@H](C)CO)C(=O)c2cc(NC(=O)Nc3ccccc3)ccc2O[C@@H]1CN(C)Cc1ccc(Oc2ccccc2)cc1	none (no result: Hedgehog inh)
C[C@@H]1CN([C@@H](C)CO)C(=O)c2cc(NC(=O)Nc3ccc(C(F)(F)F)cc3)ccc2O[C@H]1CN(C)Cc1ccc(Oc2ccccc2)cc1	NOMO-1 viab 118.4
CC(C)NC(=O)Nc1ccc2c(c1)CC(=O)N([C@@H](C)CO)C[C@@H](C)[C@@H](CN(C)Cc1ccc(Oc3ccccc3)cc1)O2	NOMO-1 viab 89.0
C[C@@H]1CN([C@H](C)CO)C(=O)c2cc(NC(=O)CCCCCC(=O)Nc3ccccc3N)ccc2O[C@@H]1CN(C)Cc1ccc(Cl)c(Cl)c1	none (no result: MITF inhib, NOMO-1 viab, PD-1 reversal, Hedgehog inh)
Cc1nc(=O)c(-c2ccccc2)c(C)n1-c1ccc(C(=O)O)cc1	none
C[C@@H]1CN([C@H](C)CO)C(=O)c2cccc(NC(=O)Nc3ccc(C(F)(F)F)cc3)c2O[C@H]1CN(C)CC1CC1	NOMO-1 viab 84 (no result: PD-1 reversal)
C[C@H](CO)N1C[C@H](C)[C@H](CN(C)Cc2ccc(C(=O)Nc3ccccc3N)cc2)Oc2ccc(NS(=O)(=O)c3cccs3)cc2CC1=O	NOMO-1 viab 128 (no result: Hedgehog inh)
Cc1cccc(CN(C)C[C@@H]2OCc3cnnn3CCCC(=O)N([C@@H](C)CO)C[C@@H]2C)c1	none (no result: MITF inhib, NOMO-1 viab, PD-1 reversal, Hedgehog inh)
COc1cc(C2OC[C@@H]3[C@@H](c4cc(OC)c(O)c(OC)c4)OC[C@H]23)cc(OC)c1O (some centres undefined)	none
C[C@H]1CN([C@@H](C)CO)C(=O)c2cccc(NC(=O)Nc3ccc(F)cc3)c2O[C@H]1CN(C)Cc1ccc(C(F)(F)F)cc1	none
CCc1c(C)nc(Nc2nc(C)c3ccc(OC)cc3n2)[nH]c1=O	none (no result: YB-1 expression, PD-1 reversal, Hedgehog inh)
C[C@@H]1CN([C@@H](C)CO)C(=O)c2cc(NC(=O)Nc3ccc(C(F)(F)F)cc3)ccc2O[C@@H]1CN(C)Cc1ccc2c(c1)OCO2	NOMO-1 viab 112 (no result: Hedgehog inh)
Cc1ccc(NC(=O)c2ccc3c(=O)n(Cc4ccco4)c(=S)[nH]c3c2)cc1Cl	NOMO-1 viab 121
Cc1ccc(S(=O)(=O)N(C)C[C@@H]2Oc3c(NC(=O)CCCCCC(=O)Nc4ccccc4N)cccc3C(=O)N([C@H](C)CO)C[C@@H]2C)cc1	NOMO-1 viab 111.3 (no result: Hedgehog inh)
C[C@H](CO)N1C[C@H](C)[C@H](CN(C)Cc2ccc(C(=O)Nc3ccccc3N)cc2)Oc2ccc(NS(=O)(=O)c3ccc(F)cc3)cc2CC1=O	NOMO-1 viab 140.0 (no result: Hedgehog inh)
Cc1ccc(F)cc1NC(=O)CSc1nc2ccccc2s1	none (no result: YB-1 expression, Hedgehog inh)
COc1ccc(OC)c(S(=O)(=O)ON2C(=O)c3ccccc3C2=O)c1	NOMO-1 viab 119 (no result: YB-1 expression, Hedgehog inh)
CC(C)(C)c1ccc(C(=O)Nc2ccc(NC(=O)c3ccccc3F)cc2)cc1	NOMO-1 viab 125
CCOC(=O)c1ccc(NC(=O)CSc2nc3cc4ccccc4cc3[nH]2)cc1	NOMO-1 viab 111 (no result: YB-1 expression, Hedgehog inh)
C[C@@H]1CN([C@@H](C)CO)C(=O)c2cc(NC(=O)Nc3ccc(C(F)(F)F)cc3)ccc2O[C@@H]1CN(C)Cc1ccc(Cl)c(Cl)c1	NOMO-1 viab 108
C[C@H](CO)N1C[C@H](C)[C@H](CN(C)S(=O)(=O)c2ccccc2)Oc2ccc(NC(=O)Nc3ccc4c(c3)OCO4)cc2CC1=O	NOMO-1 viab 126
C[C@H](CO)N1C[C@H](C)[C@H](CN(C)Cc2ccc(Cl)c(Cl)c2)Oc2ccc(NC(=O)Cc3cn(C)c4ccccc34)cc2C1=O	NOMO-1 viab 108
C[C@@H]1CN([C@@H](C)CO)C(=O)Cc2cc(NC(=O)CCCCCC(=O)Nc3ccccc3N)ccc2O[C@@H]1CN(C)Cc1ccccc1	NOMO-1 viab 113 (no result: Hedgehog inh)
CCOC(=O)CN1C(=O)C(O)(c2c[nH]c3ccccc23)c2ccccc21 (centres undefined)	none (no result: YB-1 expression, Hedgehog inh)
CC(C)(C)c1ccc(OCC(O)Cn2cnc3ccccc32)cc1 (centres undefined)	NOMO-1 viab 93 (no result: YB-1 expression, PD-1 reversal, Hedgehog inh)
C[C@@H]1CN([C@@H](C)CO)C(=O)c2cccc(NC(=O)Nc3ccc(C(F)(F)F)cc3)c2O[C@@H]1CN(C)CC1CC1	none
Cc1cc(C)c(C(=O)c2ccccc2)cc1C(=O)c1ccccc1	none (no result: Hedgehog inh)
COc1ccc(SCC(=O)Nc2ccccn2)cc1	none
C[C@H]1CN([C@@H](C)CO)C(=O)c2cccc(NS(=O)(=O)c3ccc(F)cc3)c2O[C@@H]1CN(C)S(=O)(=O)c1ccc(Cl)cc1	none
C[C@@H]1CN([C@H](C)CO)C(=O)c2cc(NS(=O)(=O)c3ccc(Cl)cc3)ccc2O[C@H]1CN(C)Cc1ccc(C(F)(F)F)cc1	NOMO-1 viab 123
COc1cc2c(cc1OC)CN(C(=O)[C@@H]1[C@H]3C(=O)O[C@H](c4ccccc4)[C@H](c4ccccc4)N3[C@H](c3ccccc3OCCO)[C@@]13C(=O)Nc1ccc(C#CCNC(N)=O)cc13)CC2	none (no result: MITF inhib, NOMO-1 viab, PD-1 reversal, Hedgehog inh)
C[C@@H]1CC[C@H](O)/C=C/C(=O)O[C@H](C)CC[C@H](O)/C=C/C(=O)O1	NOMO-1 viab 107.9
C[C@@H]1CN([C@H](C)CO)C(=O)c2cccc(NC(=O)C3CC3)c2O[C@@H]1CN(C)Cc1ccc(Cl)c(Cl)c1	Hedgehog inh 78
CC(=O)c1cccc(NC(=O)C(C)N2C(=O)c3ccccc3C2=O)c1 (centres undefined)	none (no result: YB-1 expression, PD-1 reversal, Hedgehog inh)
COc1ccc(NC(=O)Nc2cccc3c2O[C@@H](CN(C)S(=O)(=O)c2ccc(Cl)cc2)[C@@H](C)CN([C@@H](C)CO)C3=O)cc1	Hedgehog inh 101 (no result: PD-1 reversal)
O=C(N/N=C/c1c(F)c(F)c(F)c(F)c1F)c1ccccn1	none (no result: MITF inhib, NOMO-1 viab, PD-1 reversal, Hedgehog inh)
COC(=O)Nc1nc2ccc(SC(C)C)cc2[nH]1	NOMO-1 viab 118 (no result: PD-1 reversal)
C[C@H](CO)N1C[C@H](C)[C@@H](CN(C)Cc2ccc(Cl)c(Cl)c2)Oc2c(NC(=O)Nc3cccc4ccccc34)cccc2C1=O	NOMO-1 viab 115.2
Cc1ccc(OCC(O)Cn2c(C(C)C)nc3ccccc32)cc1 (centres undefined)	none (no result: YB-1 expression, Hedgehog inh)
C[C@@H]1CN([C@H](C)CO)C(=O)Cc2cc(NC(=O)CCCCCC(=O)Nc3ccccc3N)ccc2O[C@H]1CN(C)Cc1ccc(Cl)c(Cl)c1	NOMO-1 viab 108 (no result: Hedgehog inh)
Cc1ccc(N(C(C)C(=O)Nc2cccc(F)c2)S(C)(=O)=O)cc1 (centres undefined)	none (no result: YB-1 expression, Hedgehog inh)
C[C@H]1CN([C@@H](C)CO)C(=O)c2cc(NC(=O)CCCCCC(=O)Nc3ccccc3N)ccc2O[C@H]1CN(C)Cc1ccc(-c2ccccc2)cc1	NOMO-1 viab 109 (no result: Hedgehog inh)
Cc1ccc(S(=O)(=O)N(C)C[C@@H]2Oc3ccc(NC(=O)Nc4ccc(C(F)(F)F)cc4)cc3CC(=O)N([C@@H](C)CO)C[C@@H]2C)cc1	NOMO-1 viab 115
C[C@H]1CN([C@@H](C)CO)C(=O)c2cc(NC(=O)Nc3ccccc3)ccc2O[C@@H]1CN(C)Cc1ccc(C(F)(F)F)cc1	NOMO-1 viab inconclusive
CC(=O)OCCCNC(=O)c1cc2ccccc2oc1=O	none (no result: YB-1 expression, Hedgehog inh)
CC(NS(=O)(=O)c1cc(Cl)ccc1Cl)C(=O)Nc1ccccc1 (centres undefined)	none (no result: YB-1 expression, PD-1 reversal, Hedgehog inh)
